According to PubChem BioAssay (Tox21):
Inconclusive results are not listed. Activity calls are given as the source filed them. Unless noted, calls follow the shape of the dose curve; as a rule, active = well fitted curve in the direction sought with a large enough effect in the repeat runs; inconclusive = weak or mixed curves; inactive = no such curve, though single readings can be large; an effect the other way counts as inactive or inconclusive.

Experiments:
[1] = biological target: Thyrotropin receptor (Homo sapiens) (UniProt P16473); experiment: qHTS assay to identify small molecule antagonists of the thyroid stimulating hormone receptor (TSHR) signaling pathway (AID 1259385; calls by dose curve; also: nearly all actives have a fitted effect of over 20% in size; also: potency is read from the fitted curve at half-maximal effect)
Chain of Thyrotropin receptor (Homo sapiens) (P16473 whole entry, looked up): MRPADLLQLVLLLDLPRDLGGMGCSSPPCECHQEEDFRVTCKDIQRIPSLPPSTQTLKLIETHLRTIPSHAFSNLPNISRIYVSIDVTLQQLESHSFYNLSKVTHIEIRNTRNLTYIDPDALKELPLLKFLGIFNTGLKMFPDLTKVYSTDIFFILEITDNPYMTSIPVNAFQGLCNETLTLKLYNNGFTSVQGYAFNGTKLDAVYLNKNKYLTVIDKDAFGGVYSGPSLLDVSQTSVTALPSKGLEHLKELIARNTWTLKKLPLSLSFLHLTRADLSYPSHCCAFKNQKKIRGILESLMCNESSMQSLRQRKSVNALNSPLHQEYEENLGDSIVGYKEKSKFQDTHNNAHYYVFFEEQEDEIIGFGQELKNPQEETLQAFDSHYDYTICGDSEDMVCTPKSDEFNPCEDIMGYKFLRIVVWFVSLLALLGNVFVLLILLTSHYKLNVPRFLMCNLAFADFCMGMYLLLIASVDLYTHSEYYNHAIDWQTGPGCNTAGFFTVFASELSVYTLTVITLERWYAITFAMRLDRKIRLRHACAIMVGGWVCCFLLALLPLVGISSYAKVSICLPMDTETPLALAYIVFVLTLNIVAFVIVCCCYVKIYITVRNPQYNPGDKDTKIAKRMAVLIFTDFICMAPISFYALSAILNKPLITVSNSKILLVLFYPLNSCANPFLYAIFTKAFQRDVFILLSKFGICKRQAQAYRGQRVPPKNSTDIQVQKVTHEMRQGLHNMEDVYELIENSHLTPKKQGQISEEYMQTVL
Procedure, shortened: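 Antagonist mode: compound-treated TSHR-expressing HEK293 cells were stimulated with 1.5 ng/mL TSH (final) in presence of Ro20-1724 for 30 min at RT. HTRF cAMP detection after 1 h; each compound tested at 15 concentrations, triplicate.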

[2] = qHTS assay to identify small molecule agonists of the estrogen receptor alpha (ER-alpha) signaling pathway in the presence of an antagonist - cell viability counter screen (AID 1259386);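 also: series mostly up to about 92 µM; cells exposed to compounds for 22 h at 37 °C before the viability read; nearly all actives have a fitted effect of over 30% in size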
Procedure, shortened: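 Using estrogen-depleted VM7Luc4E2 cells, the 15-concentration compound series was applied together with 10.0nM ICI-182,780 and incubated 22hr at 37C/5% CO2. Cell viability was then scored by CellTiter-Fluor.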

[3] = biological target: Progesterone receptor (Homo sapiens) (UniProt P06401); experiment: qHTS assay to identify small molecule antagonists of the progesterone receptor (PR) signaling pathway (AID 1346795; active = well fitted inhibition curve with a large enough effect in the signal ratio in the repeat runs, not every such curve was filed as active; the % refers to the signal ratio; also: potency is read from the fitted curve at half-maximal effect)
Chain of Progesterone receptor (Homo sapiens) (P06401 whole entry, looked up): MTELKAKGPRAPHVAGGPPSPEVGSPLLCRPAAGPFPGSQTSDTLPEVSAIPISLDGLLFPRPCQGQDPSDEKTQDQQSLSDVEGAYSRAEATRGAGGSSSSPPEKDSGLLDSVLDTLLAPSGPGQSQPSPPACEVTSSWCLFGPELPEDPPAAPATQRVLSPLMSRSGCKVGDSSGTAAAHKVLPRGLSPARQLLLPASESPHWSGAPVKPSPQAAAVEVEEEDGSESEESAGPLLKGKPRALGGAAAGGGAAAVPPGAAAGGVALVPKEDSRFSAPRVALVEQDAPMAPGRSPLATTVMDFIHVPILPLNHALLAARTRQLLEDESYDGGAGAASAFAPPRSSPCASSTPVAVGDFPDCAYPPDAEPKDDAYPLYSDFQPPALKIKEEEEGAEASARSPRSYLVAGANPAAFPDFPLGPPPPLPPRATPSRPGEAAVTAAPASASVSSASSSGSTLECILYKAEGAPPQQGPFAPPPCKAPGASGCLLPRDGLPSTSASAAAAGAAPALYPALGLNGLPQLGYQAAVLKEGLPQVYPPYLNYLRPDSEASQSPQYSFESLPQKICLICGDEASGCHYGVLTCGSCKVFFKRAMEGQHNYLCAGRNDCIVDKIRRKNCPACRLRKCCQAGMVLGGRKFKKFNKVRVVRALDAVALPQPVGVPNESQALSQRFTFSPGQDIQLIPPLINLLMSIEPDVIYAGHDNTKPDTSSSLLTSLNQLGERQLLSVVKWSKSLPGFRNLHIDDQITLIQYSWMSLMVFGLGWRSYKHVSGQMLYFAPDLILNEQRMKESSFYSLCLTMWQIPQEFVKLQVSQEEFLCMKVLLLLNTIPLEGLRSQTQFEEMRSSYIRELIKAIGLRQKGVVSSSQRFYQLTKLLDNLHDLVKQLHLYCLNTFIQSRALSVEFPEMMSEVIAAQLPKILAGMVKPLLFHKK
Procedure, shortened: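 Fluorescence intensity measured 2 hr after adding beta-lactamase FRET substrate to PR-UAS-bla HEK293T cells that had been co-treated 16 hr with compound and 1 nM R5020 (final concentration) in 2% charcoal-stripped FBS.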

[4] = qHTS assay to identify small molecule antagonists of the progesterone receptor (PR) signaling pathway - cell viability counter screen (AID 1346798); also: nearly all actives have a fitted effect of over 50% in size; also: potency is read from the fitted curve at half-maximal effect; as to activity change, negative = cytotoxicity: series mostly up to about 92 µM
Procedure, shortened: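 CellTiter-Glo luminescence; PR-UAS-bla HEK293T, 3,000 cells/well; compound + R5020, 16 hr, 37C/5% CO2; 30 min RT before read.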

[5] = qHTS assay to identify small molecule agonists of the progesterone receptor (PR) signaling pathway - cell viability counter screen (AID 1346799; calls by dose curve; also: nearly all actives have a fitted effect of over 45% in size)
Procedure, shortened: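 In parallel with the beta-lactamase readout, cytotoxicity toward PR-UAS-bla HEK293T cells was measured by CellTiter-Glo luminescence following 16 hr compound incubation in 2% charcoal-stripped FBS medium.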

[6] = qHTS assay to identify small molecule agonists of the TGF-beta/Smad signaling pathway - cell viability counter screen (AID 1346829); also: top concentration of the series differs between compounds; nearly all actives have a fitted effect of over 45% in size
Procedure, shortened: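 Luminescence from CellTiter-Glo, read after a 30 min room-temperature incubation, gives cell viability of SBE-bla HEK 293T cells treated 5 hr with compounds at 37 C.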

[7] = qHTS assay to identify small molecule agonists of the TGF-beta/Smad signaling pathway (AID 1346859; active = well fitted activation curve with a large enough effect in the signal ratio in the repeat runs, not every such curve was filed as active; the % refers to the signal ratio; also: series mostly up to about 77 µM)
Procedure, shortened: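 After overnight seeding, SBE-bla HEK 293T cells are dosed with compounds in DMSO and kept 5 hr at 37 C, 5% CO2. LiveBLAzer-type FRET substrate is then applied for 2 hr at room temperature.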

[8] = biological target: Thyrotropin-releasing hormone receptor (Homo sapiens) (UniProt P34981); experiment: qHTS assay to identify small molecule antagonists of the thyrotropin-releasing hormone receptor (TRHR) signaling pathway (AID 1346877; active = well fitted inhibition curve with a large enough effect in the repeat runs, not every such curve was filed as active; also: series mostly up to about 51 µM)
Chain of Thyrotropin-releasing hormone receptor (Homo sapiens) (P34981 whole entry, looked up): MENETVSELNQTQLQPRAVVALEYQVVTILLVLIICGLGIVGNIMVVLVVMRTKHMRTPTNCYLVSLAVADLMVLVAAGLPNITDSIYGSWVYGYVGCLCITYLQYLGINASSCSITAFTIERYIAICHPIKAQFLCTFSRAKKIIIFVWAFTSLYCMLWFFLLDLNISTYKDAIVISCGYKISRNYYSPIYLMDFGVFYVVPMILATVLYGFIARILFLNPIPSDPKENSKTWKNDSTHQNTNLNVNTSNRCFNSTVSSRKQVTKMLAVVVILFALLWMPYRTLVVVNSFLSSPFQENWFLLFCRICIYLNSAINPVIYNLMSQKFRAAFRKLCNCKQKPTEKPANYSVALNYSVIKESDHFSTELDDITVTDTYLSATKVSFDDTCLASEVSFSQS
Procedure, shortened: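 Calcium signal in dye-loaded TRHR/HEK293 cells; compounds added 5 min before TRH (1 nM final); fluorescence monitored 3 min at 1 s steps.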

[9] = qHTS assay to identify small molecule antagonists of the TGF-beta/Smad signaling pathway - cell viability counter screen (AID 1346824); also: nearly all actives have a fitted effect of over 50% in size
Procedure, shortened: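 Cytotoxicity counter-screen run in the same wells as the beta-lactamase Smad reporter read: CellTiter-Glo luminescence after 30 min at room temperature. HEK 293T SBE-bla cells had 5 hr compound exposure at 37 C with TGF-beta1 (0.25 ng/mL stock).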

[10] = biological target: Progesterone receptor (Homo sapiens) (UniProt P06401); experiment: qHTS assay to identify small molecule agonists of the progesterone receptor (PR) signaling pathway (AID 1346784; calls by dose curve; also: nearly all actives have a fitted effect of over 30% in size)
Procedure, shortened: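 Fluorescence from LiveBLAzer B/G FRET substrate cleavage (2 hr, RT) reported PR activation in PR-UAS-bla HEK 293T cells treated 16 hr at 37C/5% CO2 with compounds; medium contained 2% charcoal-stripped FBS.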
% is scaled to controls: 0 for no effect and ±100 for the full control effect.

CCCCNC(=O)NCCCC
inactive: Potency [1] | Potency [2] | Potency [3] | Potency [4] | Potency [5] | outcome [6] | outcome [7] | outcome [8]

CCCCCSCCCCC
inactive: Potency [1] | Potency [2] | Potency [3] | Potency [4] | Potency [5] | Potency [9] | outcome [6] | outcome [7]

O=C(O)COc1nn(Cc2ccccc2)c2ccccc12
inactive: Potency [1] | Potency [2] | Potency [3] | Potency [4] | Potency [5] | Potency [9] | outcome [6] | outcome [8]

CC(C)(c1ccc(O)cc1)c1ccc(O)cc1
active: Potency [3] 15.2 µM
inactive: Potency [1] | Potency [2] | Potency [9] | outcome [6] | outcome [7] | outcome [8]

C1CN(CCOCCN2CCOCC2)CCO1
inactive: Potency [1] | Potency [2] | Potency [3] | Potency [4] | Potency [5] | Potency [9] | outcome [6] | outcome [7]

Cc1cc(O)cc2c1O[C@](C)(CCC[C@H](C)CCC[C@H](C)CCCC(C)C)CC2
inactive: Potency [1] | Potency [2] | Potency [3] | Potency [4] | Potency [5] | Potency [9] | outcome [6] | outcome [7] | outcome [8]

NC(=O)c1ccc([N+](=O)[O-])cc1
inactive: Potency [1] | Potency [2] | Potency [4] | Potency [5] | Potency [9] | outcome [6] | outcome [7]

Brc1c(NC2=NCCN2)ccc2nccnc12
inactive: Potency [1] | Potency [2] | Potency [3] | Potency [4] | Potency [5] | Potency [9] | outcome [6] | outcome [7]

CCCCOCCOCCOCc1cc2c(cc1CCC)OCO2
inactive: Potency [2] | Potency [4] | Potency [5] | Potency [9] | outcome [6] | outcome [7] | outcome [8]
active: Potency [1] 23.7 µM

O=C(O)CN(CCOCCOCCN(CC(=O)O)CC(=O)O)CC(=O)O
inactive: activity change, negative = inhibition [1] 0.526% [at 0.349 µM] | activation [10] -1.13% [at 0.349 µM] | activity change, negative = inhibition [3] 0.191% [at 0.348 µM] | activity change, negative = cytotoxicity [4] 5.83% [at 0.348 µM] | activity change, negative = cytotoxicity [5] 5.81% [at 0.349 µM] | viability change, negative = cytotoxic [9] 3.24% [at 0.29 µM] | activity change, negative = cytotoxicity [6] 0.742% [at 0.29 µM] | activation [7] 3.14% [at 0.29 µM]

CCO/C([O-])=N/c1c[n+](N2CCOCC2)no1
inactive: Potency [1] | Potency [2] | Potency [3] | Potency [4] | Potency [5] | Potency [9] | outcome [6] | outcome [7] | outcome [8]

CCCCCCCCCCCC
inactive: Potency [1] | Potency [2] | Potency [5] | Potency [9] | outcome [6] | outcome [7] | outcome [8]
active: Potency [4] 68.6 µM

CCOC(=O)c1c(C)n(C)c2ccc(O)cc12
inactive: Potency [1] | Potency [2] | Potency [3] | Potency [4] | Potency [5] | Potency [9] | outcome [6] | outcome [7] | outcome [8]

CC(C)NCC(O)c1ccc(NS(C)(=O)=O)cc1 (centres undefined)
inactive: Potency [1] | Potency [2] | Potency [3] | Potency [4] | Potency [5] | Potency [9] | outcome [6] | outcome [7] | outcome [8]

Cc1sccc1Br
inactive: Potency [1] | Potency [2] | Potency [4] | Potency [5] | Potency [9] | outcome [6] | outcome [7] | outcome [8]

NC(=O)COCCN1CCN(C(c2ccccc2)c2ccc(Cl)cc2)CC1 (centres undefined)
inactive: Potency [1] | Potency [2] | Potency [3] | Potency [4] | Potency [5] | Potency [9] | outcome [6] | outcome [7] | outcome [8]

CN1CCC(=C2c3ccccc3CC(=O)c3sccc32)CC1
inactive: Potency [1] | Potency [2] | Potency [3] | Potency [4] | Potency [5] | Potency [9] | outcome [6] | outcome [7]

C[C@@H]1CCN(C(=O)[C@H](CCCN=C(N)N)NS(=O)(=O)c2cccc3c2NC[C@H](C)C3)[C@@H](C(=O)O)C1
inactive: Potency [1] | Potency [2] | Potency [3] | Potency [4] | Potency [9] | outcome [6] | outcome [7] | outcome [8]

O=C1CC2CC1C1CCCC21 (centres undefined)
inactive: Potency [1] | Potency [10] | Potency [3] | Potency [4] | Potency [5] | Potency [9] | outcome [6] | outcome [7] | outcome [8]

NS(=O)(=O)c1ccccc1Cl
inactive: Potency [1] | Potency [10] | Potency [3] | Potency [4] | Potency [5] | Potency [9] | outcome [7]

NS(=O)(=O)c1cc(C(=O)O)cc(N2CCCC2)c1Oc1ccccc1
inactive: Potency [1] | Potency [10] | Potency [3] | Potency [4] | Potency [9] | outcome [6] | outcome [7] | outcome [8]

N=c1nc(N2CCCCC2)cc(N)n1O
inactive: Potency [1] | Potency [3] | Potency [4] | Potency [5] | Potency [9] | outcome [6] | outcome [7] | outcome [8]
